Assay results: PubChem BioAssay (Tox21)
Inconclusive results are not listed. Active and inactive are the calls of the source. Unless noted, calls follow the shape of the dose curve; as a rule, active = well fitted curve in the direction sought with a large enough effect in the repeat runs; inconclusive = weak or mixed curves; inactive = no such curve, though single readings can be large; an effect the other way counts as inactive or inconclusive.

Legend:
[1] = molecular target: Luciferin 4-monooxygenase (Photinus pyralis) (UniProt P08659); experiment: qHTS assay to identify small molecule inhibitors of firefly luciferase (AID 1224835); also: nearly all actives have a fitted effect of over 25% in size; also: potency is read from the fitted curve at half-maximal effect; as to activity change, negative = inhibition: series mostly up to about 120 µM
Chain of Luciferin 4-monooxygenase (Photinus pyralis) (P08659 whole entry, looked up): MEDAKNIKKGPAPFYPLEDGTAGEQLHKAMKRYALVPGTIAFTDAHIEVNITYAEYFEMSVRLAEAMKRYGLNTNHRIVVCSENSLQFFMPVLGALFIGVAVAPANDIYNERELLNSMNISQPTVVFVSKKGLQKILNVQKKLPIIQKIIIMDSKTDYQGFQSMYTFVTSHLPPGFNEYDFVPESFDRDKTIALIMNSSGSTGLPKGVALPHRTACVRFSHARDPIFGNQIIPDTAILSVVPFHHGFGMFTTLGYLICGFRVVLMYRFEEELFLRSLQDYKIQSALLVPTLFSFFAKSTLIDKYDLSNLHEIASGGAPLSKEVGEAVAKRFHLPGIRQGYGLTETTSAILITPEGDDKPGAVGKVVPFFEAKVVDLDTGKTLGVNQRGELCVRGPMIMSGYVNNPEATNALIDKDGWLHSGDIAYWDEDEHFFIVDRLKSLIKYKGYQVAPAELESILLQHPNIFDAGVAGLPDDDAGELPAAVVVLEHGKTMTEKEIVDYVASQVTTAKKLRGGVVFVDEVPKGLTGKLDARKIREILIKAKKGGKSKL
Procedure, shortened: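 Biochemical qHTS: compounds run as interplate titrations against purified firefly enzyme, with D-luciferin and ATP each at its KM concentration. Light output recorded by CCD imaging.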

[2] = qHTS assay to identify small molecule agonists of the constitutive androstane receptor (CAR) signaling pathway - cell viability counter screen (AID 1224836); also: series mostly up to about 92 µM; nearly all actives have a fitted effect of over 45% in size
Procedure, shortened: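 Using CellTiter-Fluor, viability of HepG2 cells harbouring hCAR and CYP2B6-2.2kb was measured following 23 h incubation with a 15-concentration compound series plus PK11195 (0.75 uM final).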

[3] = qHTS assay to identify small molecule antagonists of the constitutive androstane receptor (CAR) signaling pathway - cell viability counter screen (AID 1224837); also: nearly all actives have a fitted effect of over 45% in size; also: potency is read from the fitted curve at half-maximal effect; as to activity change, negative = cytotoxicity: series mostly up to about 92 µM
Procedure, shortened: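 Counter screen run in HepG2-CYP2B6-hCAR cells: 4 hr settle, compound titration (15 concentrations) with 50 nM CITCO, 23 hr at 37 C/5% CO2, CellTiter-Fluor fluorescence.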

[4] = molecular target: Nuclear receptor subfamily 1 group I member 3 (Homo sapiens) (UniProt Q14994); experiment: qHTS assay to identify small molecule antagonists of the constitutive androstane receptor (CAR) signaling pathway (AID 1224838);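 also: HepG2 cells stably expressing hCAR with CYP2B6 luciferase reporter stimulated by CITCO; nearly all actives have a fitted effect of over 40% in size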; also: potency is read from the fitted curve at half-maximal effect
Chain of Nuclear receptor subfamily 1 group I member 3 (Homo sapiens) (Q14994 whole entry, looked up): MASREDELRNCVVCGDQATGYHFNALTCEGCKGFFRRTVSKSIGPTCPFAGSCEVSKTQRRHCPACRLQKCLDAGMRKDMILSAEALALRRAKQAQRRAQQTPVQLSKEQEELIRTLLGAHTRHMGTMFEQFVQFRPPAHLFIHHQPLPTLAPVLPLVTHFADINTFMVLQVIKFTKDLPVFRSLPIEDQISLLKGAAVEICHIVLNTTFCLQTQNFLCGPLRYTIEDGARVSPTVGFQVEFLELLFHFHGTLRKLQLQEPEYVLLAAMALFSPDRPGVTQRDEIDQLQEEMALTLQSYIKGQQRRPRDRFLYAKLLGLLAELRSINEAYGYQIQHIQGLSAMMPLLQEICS
Procedure, shortened: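 Cell line: HepG2 double-stable for hCAR and CYP2B6-2.2kb reporter. Agonist: CITCO, 50 nM final. Compounds: 15 concentrations, 24 h, 37 C. Detection: ONE-Glo luminescence.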

[5] = molecular target: Nuclear receptor subfamily 1 group I member 3 (Homo sapiens) (UniProt Q14994); experiment: qHTS assay to identify small molecule agonists of the constitutive androstane receptor (CAR) signaling pathway (AID 1224839); also: nearly all actives have a fitted effect of over 15% in size; also: potency is read from the fitted curve at half-maximal effect;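 as to activation: HepG2 cells stably carrying human CAR and a CYP2B6 luciferase reporter; series mostly up to about 92 µM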
Procedure, shortened: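 Double-stable HepG2 cells (hCAR, CYP2B6-2.2kb) seeded 4 h before compound addition. Exposure 24 h with 0.75 uM PK11195 final. Luciferase detected by ONE-Glo.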

[6] = qHTS assay to identify small molecule antagonists of the estrogen related receptor signaling pathway with the pleiotropic PPARgamma coactivator (PGC) from Tox21 10K library - cell viability counter screen (AID 1224840; active = well fitted cell-killing curve with a large enough effect in the repeat runs, not every such curve was filed as active; also: nearly all actives have a fitted effect of over 40% in size; also: potency is read from the fitted curve at half-maximal effect)
Procedure, shortened: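 Following seeding of 2,000 PGC/ERR cells/well and 6 hours' incubation, test compounds were delivered in DMSO. The plates then sat 17.5 hours at 37 C before a fluorogenic live-cell protease reagent (CellTiter-Fluor) was read after 30 min.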

[7] = qHTS assay to identify small molecule agonists of the hypoxia (HIF-1) signaling pathway - cell viability counter screen (AID 1224844; calls by dose curve; also: nearly all actives have a fitted effect of over 50% in size; also: potency is read from the fitted curve at half-maximal effect)
Procedure, shortened: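 Cells (HRE-bla ME-180, 2,000 per well) sat 5 hrs at 37C, got compound for 17 hrs, were read for CCF4-AM FRET, and were finally lysed with CellTiter-Glo for a 30 min room-temperature luminescence read.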

[8] = qHTS assay to identify small molecule agonists of H2AX (AID 1224845; active = well fitted activation curve with a large enough effect in the signal ratio in the repeat runs, not every such curve was filed as active; the % refers to the signal ratio; also: potency is read from the fitted curve at half-maximal effect)
Procedure, shortened: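 Wild-type CHO-K1 cells, plated overnight, exposed 3hr at 37C to 15 concentrations (0.76% DMSO final). Lysed, then HTRF anti-pH2AX (S139) cryptate and anti-H2AX-d2 antibodies, 24 hr room temperature; 665/620 nm emission read.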

[9] = qHTS assay to identify small molecule agonists of the hypoxia (HIF-1) signaling pathway (AID 1224846; active = well fitted activation curve with a large enough effect in the signal ratio in the repeat runs, not every such curve was filed as active; the % refers to the signal ratio)
Procedure, shortened: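 A low-serum medium (0.5% dialyzed FBS) holding 2,000 HRE-bla ME-180 cells per well is preincubated for 5 hrs, dosed with compounds by pintool, and kept a further 17 hrs at 37C, 5% CO2 before CCF4-AM FRET detection of beta-lactamase.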

[10] = qHTS assay to identify small molecule antagonists of the estrogen related receptor signaling pathway with the pleiotropic PPARgamma coactivator (PGC) from Tox21 10K library (AID 1224841; call rule not given here; also: actives are mostly falling curves and most rising ones were filed inactive; nearly all actives have a fitted effect of over 50% in size; also: potency is read from the fitted curve at half-maximal effect; as to activity, negative = inhibition: series mostly up to about 92 µM)
Procedure, shortened: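 qHTS antagonist format: PGC/ERR cells, 2k/well, compound in DMSO by pin transfer after 6 h attachment, 18 h treatment at 37 C, One-Glo luminescence read at 30 min.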

[11] = qHTS assay to identify small molecule agonists of the estrogen related receptor signaling pathway with the pleiotropic PPARgamma coactivator (PGC) from Tox21 10K library (AID 1224842); also: nearly all actives have a fitted effect of over 15% in size
Procedure, shortened: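 PGC/ERR reporter cell line, 2,000 cells per well, incubated 6 h at 37 C before 23 nL compound in DMSO was added. After 18 h at 37 C, One-Glo luminescence read following 30 min at room temperature.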

[12] = molecular target: Thyrotropin receptor (Homo sapiens) (UniProt P16473); experiment: qHTS assay to identify small molecule agonists of the thyroid stimulating hormone receptor (TSHR) signaling pathway (AID 1224843; calls by dose curve; also: nearly all actives have a fitted effect of over 45% in size; also: potency is read from the fitted curve at half-maximal effect)
Chain of Thyrotropin receptor (Homo sapiens) (P16473 whole entry, looked up): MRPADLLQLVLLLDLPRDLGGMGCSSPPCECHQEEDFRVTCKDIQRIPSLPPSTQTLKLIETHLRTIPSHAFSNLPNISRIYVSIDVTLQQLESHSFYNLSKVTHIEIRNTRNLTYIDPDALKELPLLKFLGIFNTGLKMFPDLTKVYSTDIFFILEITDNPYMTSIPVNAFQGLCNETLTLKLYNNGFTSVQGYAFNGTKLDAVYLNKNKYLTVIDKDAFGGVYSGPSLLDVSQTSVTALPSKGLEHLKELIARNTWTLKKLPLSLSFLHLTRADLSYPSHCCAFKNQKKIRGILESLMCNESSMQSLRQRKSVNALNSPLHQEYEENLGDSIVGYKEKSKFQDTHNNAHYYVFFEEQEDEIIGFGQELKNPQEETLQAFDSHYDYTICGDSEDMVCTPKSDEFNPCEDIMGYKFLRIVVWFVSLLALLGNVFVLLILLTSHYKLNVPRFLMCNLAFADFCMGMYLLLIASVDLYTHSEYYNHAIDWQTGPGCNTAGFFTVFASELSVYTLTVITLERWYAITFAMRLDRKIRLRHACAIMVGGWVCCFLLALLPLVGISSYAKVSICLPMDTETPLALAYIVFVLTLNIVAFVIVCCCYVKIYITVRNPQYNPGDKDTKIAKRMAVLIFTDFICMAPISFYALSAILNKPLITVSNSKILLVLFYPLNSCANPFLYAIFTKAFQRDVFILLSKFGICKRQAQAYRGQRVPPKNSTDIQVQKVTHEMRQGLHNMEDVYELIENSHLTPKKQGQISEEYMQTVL
Procedure, shortened: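 Steps: seed 800 TSHR-HEK293 cells per well; add test compound and hold 30 min at ambient temperature; dispense cAMP-d2 then anti-cAMP cryptate; incubate 1 h at ambient; measure fluorescence intensity.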
% is scaled to controls: 0 for no effect and ±100 for the full control effect.

ClC(c1ccccc1)(c1ccccc1)c1ccccc1
active: Potency [5] 21.7 µM
inactive: Potency [1] | Potency [2] | Potency [3] | Potency [4] | Potency [6] | Potency [7] | Potency [8] | Potency [9]

CCOC(=O)[C@H](O)[C@@H](O)C(=O)OCC
inactive: Potency [1] | Potency [2] | Potency [3] | Potency [4] | Potency [5] | Potency [6] | Potency [7] | Potency [8] | Potency [9]

CCCCCCCCCC[N+](C)(CCCCCCCCCC)CCC[Si](OC)(OC)OC
inactive: Potency [2] | Potency [3] | Potency [4] | Potency [5] | Potency [8]
active: Potency [1] 79.6 µM | Potency [7] 54.9 µM

CC(c1cc(C(C)(C)C)cc(C(C)(C)C)c1O)c1cc(C(C)(C)C)cc(C(C)(C)C)c1O
inactive: Potency [1] | Potency [2] | Potency [3] | Potency [6] | Potency [10] | Potency [11] | Potency [12] | Potency [7]

CCCCCc1ccc(O)cc1
active: Potency [1] 56.4 µM | Potency [5] 54.5 µM
inactive: Potency [2] | Potency [3] | Potency [4] | Potency [6] | Potency [10] | Potency [11] | Potency [12]

O=C(Nc1ccc([N+](=O)[O-])cc1)Nc1ccc([N+](=O)[O-])cc1 (tested in a mixture with another compound)
inactive: Potency [1] | Potency [2] | Potency [3] | Potency [6] | Potency [12] | Potency [7] | Potency [8] | Potency [9]

CCCCCCCCCCCCS(=O)(=O)Cl
inactive: activity change, negative = inhibition [1] -13.9% [at 23.6 µM] | viability change, negative = cytotoxic [2] 14.3% [at 19 µM] | activity change, negative = cytotoxicity [3] -7.2% [at 19 µM] | activity, negative = inhibition [4] -3.15% [at 19 µM] | activation [5] -0.0973% [at 19 µM] | viability change, negative = cytotoxic [6] 3.05% [at 19 µM] | activation [12] -1.12% [at 19 µM] | activity change, negative = cytotoxicity [7] -3.11% [at 15.8 µM] | activation (H2AX phosphorylation) [8] 0.0057% [at 31.6 µM] | activation [9] 1.7% [at 15.8 µM]

O=c1[nH]cccc1O
inactive: Potency [1] | Potency [2] | Potency [3] | Potency [4] | Potency [5] | Potency [10] | Potency [11] | Potency [7] | Potency [8]

CCCCCCCC/C=C\CCCCCCCC(=O)N(CCO)CCO
inactive: Potency [1] | Potency [6] | Potency [8]

CCOc1ccc([N+](=O)[O-])cc1
inactive: Potency [3] | Potency [6] | Potency [7] | Potency [8]

Nc1cc([N+](=O)[O-])cc(Cl)c1O
inactive: Potency [1] | Potency [4] | Potency [5] | Potency [6] | Potency [7]

CCOC(=O)[C@H](C)O
inactive: Potency [1] | Potency [2] | Potency [4] | Potency [5] | Potency [6] | Potency [7] | Potency [8] | Potency [9]

C=CC(C)(C)O
inactive: Potency [1] | Potency [2] | Potency [4] | Potency [5] | Potency [6] | Potency [7] | Potency [8]

Cc1ccc(N=Nc2c(O)ccc3ccccc23)c(C)c1
inactive: Potency [2] | Potency [4] | Potency [12] | Potency [8]
active: Potency [1] 13.8 µM | Potency [5] 8.41 µM | Potency [7] 21.3 µM

CCCCC/C=C\C=C\C(=O)OCC
inactive: Potency [1]
active: Potency [7] 51 µM | Potency [8] 59 µM

Nc1ccc(F)c([N+](=O)[O-])c1
active: Potency [10] 30.6 µM
inactive: Potency [1] | Potency [3] | Potency [4] | Potency [5] | Potency [6] | Potency [11] | Potency [12] | Potency [7] | Potency [8]

Oc1ccc2c(c1)CCC2
inactive: Potency [1] | Potency [2] | Potency [4] | Potency [6] | Potency [10] | Potency [11] | Potency [7] | Potency [8] | Potency [9]

Oc1ccc(C2(c3ccc(O)c(C4CCCCC4)c3)CCCCC2)cc1C1CCCCC1
active: Potency [3] 27.3 µM | Potency [4] 27.3 µM | Potency [6] 61.1 µM | Potency [10] 54.5 µM | Potency [12] 6.86 µM | Potency [7] 12.3 µM | Potency [8] 22.5 µM
inactive: Potency [1] | Potency [5] | Potency [11]

CCOC(=O)C1=NN(c2ccc(Cl)cc2Cl)C(C)(C(=O)OCC)C1 (stereo unspecified)
inactive: Potency [1] | Potency [2] | Potency [6] | Potency [11] | Potency [7] | Potency [8] | Potency [9]

COc1cc([C@@H]2c3cc4c(cc3[C@@H](O[C@@H]3O[C@@H]5CO[C@@H](C)O[C@H]5[C@H](O)[C@H]3O)[C@H]3COC(=O)[C@H]23)OCO4)cc(OC)c1O
inactive: Potency [1] | Potency [2] | Potency [3] | Potency [10]

COc1c(Br)cc(Br)c(C)c1Br
inactive: Potency [1] | Potency [2] | Potency [6] | Potency [12] | Potency [7] | Potency [9]

CC/C=C\C/C=C\C/C=C\CCCCCCCC(=O)OC
inactive: Potency [1] | Potency [2] | Potency [7] | Potency [9]

Oc1cccc2c(O)cccc12
active: Potency [5] 30.6 µM | Potency [10] 2.73 µM
inactive: Potency [4] | Potency [11] | Potency [12]
